Results as given in PubChem BioAssay AID1159580 (chemical genetic matrix, 2015).
About 2,000 (36%) of roughly 5,500 compounds were called active. Another 18% or so got no clear call; they are omitted. This is one part of the list. A number with no mark means an inactive call. No stated cut-off is given here; in the data, active means normalized growth mostly below about 0.91 (no sharp cut-off); inconclusive means no clear call, values can overlap the other calls; inactive means mostly above about 0.92.

Test: chemical genetic growth profiling, strain panel (AID 1159580);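 further: tested at 20 µM; growth read once vehicle control cultures reached saturation at 30 °C; 1 = growth at the plate median or of vehicle wells; lower values mean less growth of the strain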
Conditions: S. cerevisiae deletion strains, growth OD
[1] = locus YHR030C, strain SLT2, hits give low values
[2] = locus YHR079C, strain IRE1, hits give low values
[3] = locus YJL095W, strain BCK1, hits give low values
[4] = locus YJR066W, strain TOR1, hits give low values
[5] = locus YLR113W, strain HOG1, hits give low values
[6] = locus YNL183C, strain NPR1, hits give low values
[7] = locus YOR231W, strain MKK1, hits give low values
[8] = locus YPL256C, strain CLN2, hits give low values

For `CC(C)CC(NC(=O)CCN)C(=O)O` (centres undefined), the normalized growth [1] was 0.976, the normalized growth [2] was 0.964 and the normalized growth [3] was 0.974. For the same molecule, the normalized growth [4] was 0.896, the normalized growth [5] was 0.986 and the normalized growth [6] was 0.886. The normalized growth [7] was 0.993 and the normalized growth [8] was 0.975.

`NCCCN=c1ccc2c3c1c(O)c1c(O)ccc(=O)c1c3[nH]n2CCNCCO` gave a normalized growth (locus YAR019C, strain CDC15, hits give low values) of 0.984, a normalized growth (locus YBL105C, strain PKC1, hits give low values) of 0.977 and a normalized growth (locus YBR135W, strain CKS1, hits give low values) of 0.986. The normalized growth (locus YBR136W, strain MEC1, hits give low values) was 0.97, the normalized growth (locus YBR160W, strain CDC28, hits give low values) was 0.982 and the normalized growth (locus YDL017W, strain CDC7, hits give low values) was 0.976. It also gave a normalized growth (locus YDL028C, strain MPS1, hits give low values) of 0.976, a normalized growth (locus YDL101C, strain DUN1, hits give low values) of 0.969 and a normalized growth (locus YDL108W, strain KIN28, hits give low values) of 0.978. The normalized growth (locus YDL132W, strain cdc53, hits give low values) was 0.979, the normalized growth (locus YDL214C, strain PRR2, hits give low values) was 0.993 and the normalized growth (locus YDR052C, strain DBF4, hits give low values) was 0.976. The normalized growth (locus YDR054C, strain cdc34, hits give low values) was 0.974, the normalized growth (locus YDR226W, strain ADK1, hits give low values) was 0.984 and the normalized growth (locus YDR477W, strain SNF1, hits give low values) was 0.977. It also gave a normalized growth (locus YER123W, strain YCK3, hits give low values) of 0.978, a normalized growth (locus YER133W, strain GLC7, hits give low values) of 0.977 and a normalized growth (locus YFL009W, strain cdc4, hits give low values) of 0.982. It also gave a normalized growth (locus YFL029C, strain CAK1, hits give low values) of 0.986, a normalized growth (locus YFR003C, strain YPI1, hits give low values) of 0.973 and a normalized growth (locus YFR019W, strain FAB1, hits give low values) of 0.948. It also gave a normalized growth (locus YFR028C, strain CDC14, hits give low values) of 0.981, a normalized growth (locus YGR040W, strain KSS1, hits give low values) of 0.977 and a normalized growth (locus YGR052W, strain FMP48, hits give low values) of 0.984. The normalized growth (locus YGR092W, strain DBF2, hits give low values) was 0.688, the normalized growth [1] was 1.03 and the normalized growth [2] was 1.01. It also gave a normalized growth (locus YHR082C, strain KSP1, hits give low values) of 1.05, a normalized growth (locus YHR205W, strain SCH9, hits give low values) of 0.916 and a normalized growth (locus YIL147C, strain SLN1, hits give low values) of 0.969. It also gave a normalized growth [3] of 0.893, a normalized growth (locus YJL128C, strain PBS2, hits give low values) of 0.957 and a normalized growth (locus YJL157C, strain FAR1, hits give low values) of 0.994. The normalized growth (locus YJR016C, strain ILV3, hits give low values) was 0.982, the normalized growth (locus YJR066W, strain TOR1 (second series), hits give low values) was 0.964 and the normalized growth [4] was 1.01. The normalized growth (locus YKL048C, strain ELM1, hits give low values) was 0.94, the normalized growth (locus YKL067W, strain YNK1, hits give low values) was 0.983 and the normalized growth (locus YKL101W, strain HSL1, hits give low values) was 0.957. For the same molecule, the normalized growth (locus YKL193C, strain SDS22, hits give low values) was 0.971, the normalized growth (locus YKL203C, strain TOR2, hits give low values) was 1.01 and the normalized growth [5] was 0.982. It also gave a normalized growth (locus YLR133W, strain CKI1, hits give low values) of 0.993, a normalized growth (locus YLR403W, strain SFP1, hits give low values) of 0.916 and a normalized growth (locus YML070W, strain DAK1, hits give low values) of 0.956. For the same molecule, the normalized growth (locus YMR001C, strain CDC5, hits give low values) was 0.984, the normalized growth (locus YMR205C, strain PFK2 (second series), hits give low values) was 1 and the normalized growth (locus YMR277W, strain FCP1, hits give low values) was 0.975. It also gave a normalized growth (locus YNL006W, strain LST8, hits give low values) of 0.989, a normalized growth (locus YNL020C, strain ARK1, hits give low values) of 0.992 and a normalized growth (locus YNL161W, strain CBK1, hits give low values) of 0.986. For the same molecule, the normalized growth [6] was 1, the normalized growth (locus YNL207W, strain RIO2, hits give low values) was 0.975 and the normalized growth (locus YNL222W, strain SSU72, hits give low values) was 0.995. The normalized growth (locus YNL307C, strain MCK1 (second series), hits give low values) was 0.82, the normalized growth (locus YOL078W, strain AVO1, hits give low values) was 0.971 and the normalized growth (locus YOL136C, strain PFK27, hits give low values) was 0.965. For the same molecule, the normalized growth (locus YOR061W, strain CKA2, hits give low values) was 0.874, the normalized growth (locus YOR119C, strain RIO1, hits give low values) was 1 and the normalized growth [7] was 0.996. It also gave a normalized growth (locus YOR329C, strain SCD5, hits give low values) of 0.975, a normalized growth (locus YPL031C, strain PHO85, hits give low values) of 0.96 and a normalized growth (locus YPL153C, strain RAD53, hits give low values) of 0.97. For the same molecule, the normalized growth (locus YPL204W, strain HRR25, hits give low values) was 0.951, the normalized growth (locus YPL209C, strain IPL1, hits give low values) was 0.98 and the normalized growth [8] was 1.16 [resistant] (active). It also gave a normalized growth (locus YPR025C, strain CCL1, hits give low values) of 0.979, a normalized growth (locus YPR106W, strain ISR1, hits give low values) of 0.976 and a normalized growth (locus YPR111W, strain DBF20, hits give low values) of 0.979. The normalized growth (strain NNK1, hits give low values) was 0.978 and the normalized growth (strain TSCII, hits give low values) was 0.981.
